Out of some 150,000 compounds screened, about 540 (0.36%) showed an effect of 50% or more. The full list was thinned out, with strong results kept by preference.

As a reminder, the % Inhibition is the relative decrease from the control value, in per cent.

In the assay the test system is Plasmodium falciparum. Briefly: Primary screen in NF54 nanoGlo assay, in single point, at 2uM, 72h; a lower Z score goes with more inhibition. The assay is classed as functional, Erythrocyte. The settings on record: timepoint 72 hour.
On to `CCN1CCN(C2CCN(Cc3c[nH]c4ccccc34)CC2)CC1`, for which the “% Inhibition” value is recorded as 5% and the Z score was -0.83.
Taken in the same sequence, the figures for `Cc1cc(-c2cncc(CN3CCC(C(N)=O)CC3)c2)ccc1F` were -2% and 0.18.
`CCn1c(-n2nc(C)nc2[C@H]2CCS(=O)(=O)C2)nc2ccccc21`: the “% Inhibition” value is 4% and the Z score is reported as -0.76.
Taken in the same sequence, the figures for `C[C@@H](C(=O)Nc1ccc(F)cc1)N1CCC(NS(=O)(=O)c2cccs2)CC1` were 32% and -3.04.
The matching figures for `O=S(=O)(Nc1cccc2ccccc12)c1cccs1`: 35% and -3.95.
Taken in the same sequence, the figures for `CC(C)(C)OC(=O)CCc1cccnc1C(=O)O` were -18% and 1.85.
Turning to `CCc1nccc(-c2nccn2CCOc2ccccc2F)n1`, the “% Inhibition” value was -5% and the Z score turned out to be 0.87.
Consider `Oc1nc(N2CCOC3(CCCC3)C2)ncc1F`, for which the “% Inhibition” value is reported as 55% and the Z score is -9.19.
The matching figures for `Cc1ccc(N2CCOCC2)c(NC(=O)C2CCCCC2)c1`: -1% and 0.12.
The matching figures for `CC1CC(C)CN(C(=O)c2ccc3c(=O)n4c(nc3c2)CCCC4)C1` (centres undefined): -3% and 0.52.
The matching figures for `CC(=O)Nc1ccc(-c2cn3c4ccccc4ccc3[n+]2C)cc1`: 87% and -10.86.
`CC(C)(N)c1ccc(Cl)c(Cl)c1`: the “% Inhibition” value was -9% and the Z score is recorded as 1.19.
On to `COc1ccc(CC(=O)N2C3COCC2C3)nc1`, for which the “% Inhibition” value is 33% and the Z score is -3.69.
The matching figures for `COc1cccc(-c2cc(O)cc(CC[C@H]3CCCCN3)c2)n1`: 80% and -13.26.
As for `O=C(CCn1c(=O)[nH]c2ccsc2c1=O)NCc1ccccc1`, the “% Inhibition” value turned out to be 59% and the Z score is -1.7.
The matching figures for `O=C(NCCc1ccc(Cl)cc1)c1ccc(Cn2c(=O)[nH]c3ccccc3c2=O)cc1`: -9% and 1.68.
In the case of `COc1ccc([C@@H]2C=C(c3ccc(Cl)cc3)N=C3NC(N4C(=O)c5ccccc5C4=O)=NN32)cc1`, the “% Inhibition” value is reported as -6% and the Z score was 0.61.
With `Cc1cc(OC[C@@H](O)CNC(C)C)cc(C)c1Cl`, the “% Inhibition” value is on record as -7% and the Z score was 1.4.
Taken in the same sequence, the figures for `OC[C@H]1CCN(c2ccnc3cc(Cl)ccc23)C[C@@H]1O` were -1% and 0.17.
The matching figures for `COCC1(CNC(=O)c2ccc(-c3ccncc3C)cc2)CCC1`: 8% and -1.
Taken in the same sequence, the figures for `Cc1noc2ncnc(N3CCCC3CC(O)c3cnn(C)c3)c12` (centres undefined) were 4% and -0.69.
On to `Oc1cccc(CNc2cccc3cccnc23)c1`, for which the “% Inhibition” value is on record as 27% and the Z score is recorded as -3.62.
With `COc1ccc(C2CN(Cc3ccccn3)CC2CN(Cc2ccc(F)cc2)C(C)=O)cc1` (centres undefined), the “% Inhibition” value stood at 15% and the Z score was found to be -1.72.
The matching figures for `CCOc1cc(CNc2cccc3ccccc23)cc(Br)c1OCC(=O)NC(C)(C)C`: 56% and -9.96.
The matching figures for `O=C(Nc1ccc(Cl)cn1)c1cccc2ccccc12`: -6% and 1.15.
The matching figures for `Cn1ncc(Cl)c1C(=O)NCc1cccnc1Oc1ccc(F)c(F)c1`: -3% and 0.62.
As for `COc1ccc(-c2nc(C)cc(C)c2CNC(=O)c2ccco2)cc1`, the “% Inhibition” value is -2% and the Z score is on record as 0.33.
The matching figures for `NC(=O)c1ccc(C(=O)OC2CCCCCC2)cn1`: 3% and -0.42.
The matching figures for `Cc1noc2ncnc(NC[C@](C)(O)c3cccc(F)c3)c12`: -7% and 1.41.
The matching figures for `O=c1[nH]c2ccc(NCc3cc(Cl)ccc3OCc3ccccc3F)cc2[nH]1`: 2% and -0.36.
For the compound `COc1cccc(Cn2c(=O)c3sccc3n(CC(=O)Nc3ccc(N(C)C)cc3)c2=O)c1`, the “% Inhibition” value was 37% and the Z score was -1.71.
Turning to `C[C@H](N)c1ccc(Nc2ncc3cc(-c4ccncc4)ccc3n2)cc1`, the “% Inhibition” value amounted to 85% and the Z score is given as -9.36.
Taken in the same sequence, the figures for `CCS(=O)(=O)N1CCC(N2C(=O)[C@@H]3CC[C@@H](c4ccccc4)N3C2=O)CC1` were 42% and 0.94.
Taken in the same sequence, the figures for `Cc1ccc(S(=O)(=O)N(CC(=O)N[C@@H](C)c2ccccc2)c2cccc(Br)c2)cc1` were 50% and -1.08.
Taken in the same sequence, the figures for `CN(C)Cc1cc(CN(C)C)c(O)c(CCc2ccccc2)n1` were 7% and -1.36.
On to `Cc1cccc2ncc(C(=O)N[C@@]34COC[C@@H]3C4)n12`, for which the “% Inhibition” value is listed as -12% and the Z score turned out to be 1.31.
The matching figures for `CCN(C)C1(CNC(=O)c2cccc(-c3ncc(F)c(NC)n3)c2)CCCC1`: 3% and -0.53.
The matching figures for `COc1ccccc1C(C)(C)c1noc([C@@]2(C)CCNC(=O)C2)n1`: -3% and 0.4.
Regarding `Cc1nn(C)cc1CN(Cc1ccncc1)C1CCCCC1`, the “% Inhibition” value is on record as 8% and the Z score worked out at -1.12.
Taken in the same sequence, the figures for `Cc1ccc(NC(=O)Cn2ccc3ccc(-c4nnc(C)o4)cc32)cc1` were -3% and 0.31.
Taken in the same sequence, the figures for `CNC(=O)[C@@H]1C[C@@H](Nc2ccnc(OC)c2C#N)CN1Cc1ccccn1` were 2% and -0.32.
The matching figures for `CC(C)N(C)C(=O)C1CCN(C(=O)[C@@H](N)C(C)(C)C)CC1`: -1% and 0.1.
On to `Cc1cc(C)nc(NC[C@H](O)COc2ccc(F)cc2)n1`, for which the “% Inhibition” value is reported as 5% and the Z score is on record as -0.6.
Taken in the same sequence, the figures for `COc1ccc(C(=O)N2c3ncnn3C(c3ccccc3)CC2c2ccc(C)cc2)cc1OC` (centres undefined) were 76% and -10.75.
With `COc1cc(CNCCN2CCOCC2)ccc1OCc1cccc(C)c1`, the “% Inhibition” value was 42% and the Z score is -5.6.
The matching figures for `COC(=O)c1ccc(C)c(NC(=O)c2cn(C)cn2)c1O`: -2% and 0.17.
Taken in the same sequence, the figures for `CN1CCC(Oc2nc3ccc(F)cc3o2)CC1` were -11% and 1.44.
Taken in the same sequence, the figures for `Cc1ccc(Cc2nnc(NC(=O)Cc3ccccc3Cl)o2)c(C)c1` were -13% and 1.44.
`O=c1c2ccoc2ccn1Cc1ccc(OC(F)F)cc1`: the “% Inhibition” value is -8% and the Z score is 0.89.
Turning to `O=C(CN1CCCN(c2ccc(C(F)(F)F)cn2)CC1)Nc1ccccc1`, the “% Inhibition” value is 0% and the Z score is listed as 0.05.
Taken in the same sequence, the figures for `O=C(c1cccc(C#Cc2ccccc2)c1)N1CCN(C(c2ccccc2)c2ccccc2)CC1` were -8% and 1.42.
On to `O=C(c1cnc2ccsc2c1)N1CC2(CCCCC2)C1`, for which the “% Inhibition” value was -15% and the Z score was 2.61.
The matching figures for `Cc1ccnc([C@@H](NC(=O)c2c[nH]c3cc(C)nn3c2=O)C2CC2)c1`: -2% and 0.39.
On to `CC1CCN(Cn2c(=S)sc3ccccc32)CC1`, for which the “% Inhibition” value was -4% and the Z score came out at 0.63.
The matching figures for `CNc1cccc(C(=O)Nc2nncs2)n1`: -13% and 1.62.
Taken in the same sequence, the figures for `COc1cccc(CNC(=O)c2cnn3c4c(cnc23)C[C@@H](C)CC4)c1` were 0% and 0.03.
For `C[C@H]1CCc2c(cnc3c(C(=O)NCc4ccccc4)cnn23)C1`, the “% Inhibition” value is recorded as 33% and the Z score is listed as 0.71.
Taken in the same sequence, the figures for `Clc1ccc(COc2ccc(Br)cc2CNc2ccc(-c3nc4ccccc4o3)cc2)c(Cl)c1` were -39% and 4.57.
On to `COc1ccc(C)c2sc(N(CCCn3ccnc3)C(=O)Cc3ccc(F)cc3)nc12`, for which the “% Inhibition” value is reported as 78% and the Z score is given as -7.85.
Taken in the same sequence, the figures for `Cc1cc(F)cc(NC(=O)N2CCCN(C(=O)C(F)(F)F)CC2)c1` were -11% and 1.45.
For the compound `CC1=Nc2ccccc2C12CCN(C(=O)Nc1cncc(F)c1)CC2`, the “% Inhibition” value stood at 11% and the Z score is reported as -1.44.
`COc1cn(CC(=O)NC2CCN(Cc3ccccc3)CC2)c(CN2CCOCC2)cc1=O`: the “% Inhibition” value is 7% and the Z score came to -0.83.
The matching figures for `CC(C)(C)OC(=O)N1CCC[C@@H]1CNC1CC1`: -7% and 0.86.
With `COc1cccc(NC(=O)Cn2c(C)ccc(NS(=O)(=O)c3ccc(C)cc3)c2=O)c1`, the “% Inhibition” value was determined as 74% and the Z score is recorded as -9.85.
The matching figures for `O=C(CNC(=O)c1ccc(C(F)(F)F)cc1)Nc1cnc2c(c1)COCC2`: 34% and -4.64.
Regarding `CN1CC[C@H](CN(C)Cc2ccc3cc(O)ccc3c2)C1`, the “% Inhibition” value is 56% and the Z score is given as -7.71.
Taken in the same sequence, the figures for `Clc1ccc(-c2cn3c(nc4ccccc43)c(-c3ccccc3)n2)cc1` were -43% and 5.09.
The matching figures for `CCc1ccc(C2=C[C@@H](c3cccc(OC)c3)n3ncc(C(=O)Nc4ccc(C)cc4)c3N2)cc1`: 60% and -5.98.
The matching figures for `Cc1nn(C)c(Cl)c1C(=O)Nc1ccc2ccccc2c1`: 10% and -1.64.
Regarding `COc1ccnc(CN2CCC[C@H](c3nc(-c4ccccc4)c[nH]3)C2)c1OC`, the “% Inhibition” value amounted to 69% and the Z score was -7.6.
The matching figures for `O=C(CN1CCC(O)CC1)N1CCC(c2ccccc2)=N1`: -5% and 1.01.
Taken in the same sequence, the figures for `O=C(CC1CCC(F)(F)CC1)Nc1ccc2c(c1F)CCNC2` were -13% and 1.83.
For the compound `CCOC1CC(NC2CC(c3ccc(F)cc3)C2)C12CCC2` (centres undefined), the “% Inhibition” value was 85% and the Z score was -15.92.
The matching figures for `COc1cccc(-c2nsc(C(=O)NCc3cccs3)c2N)c1`: 18% and -2.8.
For the compound `COc1cc(NC(=O)Cc2ccc(OC)c(OC)c2)ncn1`, the “% Inhibition” value was determined as 8% and the Z score was -1.51.
The matching figures for `Cc1cc(C)c(S(=O)(=O)N2CC[C@H](n3cccn3)C2)s1`: -1% and 0.1.
The matching figures for `OCC1(CN2CCCC2)CCN(Cc2ccc(Cl)cc2)CC1`: 2% and -0.36.
The matching figures for `COc1cc(C(=O)Nc2ccc3sc(NC(=O)c4cc(OC)c(OC)c(OC)c4)nc3n2)cc(OC)c1OC`: 101% and -16.35.
As for `O=C(c1cccc(-c2noc(C3CCC3)n2)c1)N1CCN(c2ccccc2)CC1`, the “% Inhibition” value was -3% and the Z score stood at 0.4.
Taken in the same sequence, the figures for `COc1ccc(CN(Cc2ccco2)C(=O)c2cccc(F)c2)cc1OS(=O)(=O)c1ccc(F)cc1` were -33% and 2.87.
Taken in the same sequence, the figures for `O=C(NC1(c2ncon2)CCOCC1)c1cc2ccccn2c1` were -4% and 0.42.
The matching figures for `Cc1ccc(-c2cc(C(=O)Nc3ncccc3Cl)c3ccccc3n2)s1`: 3% and -0.34.
For `O=C(Nc1cc(-c2onc3c2CCCC3)cc(C(F)(F)F)c1)c1cncc(Br)c1`, the “% Inhibition” value is on record as 96% and the Z score was -8.79.
Taken in the same sequence, the figures for `COc1ccccc1-c1cc2nc(C)cc(N3CCN(CCO)CC3)n2n1` were -14% and 1.98.
The matching figures for `O=c1nc2n(nc1-c1ccc(F)cc1)C1(CCCC1)Nc1ccccc1-2`: -9% and 0.98.
With `C[C@H](OC(=O)CNC(=O)OC(C)(C)C)C(=O)N1CCCCCC1`, the “% Inhibition” value is listed as -12% and the Z score is recorded as 1.29.
For the compound `CCCc1nc2ncnn2c(O)c1NC(=O)Nc1ccccc1Br`, the “% Inhibition” value is on record as 2% and the Z score is given as -0.44.

The values are drawn from ChEMBL document CHEMBL4888484, “Replenishing the malaria drug discovery pipeline: Screening and hit evaluation of the MMV Hit Generation Library 1 (HGL1) against asexual blood stage Plasmodium falciparum ,using a nano luciferase reporter read-out” (2022).
